From PubChem BioAssay (Tox21)
Records with an inconclusive call do not appear. A call without a number means that no potency is given here. Calls of active or inactive are those of the source. Unless noted, calls come from the whole dose curve; as a rule, active = well fitted curve in the direction sought with a large enough effect in the repeat runs; inconclusive = weak or mixed curves; inactive = no such curve, though single readings can be large; an effect the other way counts as inactive or inconclusive.

How the values were obtained:
[1] = qHTS assay to identify small molecule antagonists of the vitamin D receptor (VDR) signaling pathway - cell viability counter screen (AID 743225); note: nearly all actives have a fitted effect of over 50% in size; note: potency is the fitted concentration of half-maximal effect
In short: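 In this counter screen, VDR-bla HEK 293T cells receive test compound plus 3 nM final calcitriol for 16 h at 37C. Room-temperature steps of 2 h with the beta-lactamase substrate, then 30 min with CellTiter-Glo, precede the luminescence read.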

[2] = qHTS assay to identify small molecule agonists of the NFkB signaling pathway - cell viability counter screen (AID 1159515; calls by dose curve; note: nearly all actives have a fitted effect of over 55% in size; note: potency is the fitted concentration of half-maximal effect)
In short: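 Luminescence from CellTiter-Glo (30 min, room temperature) gives viability, measured in the same wells as the beta-lactamase reporter read. Cells were NFkB-bla ME-180, 2,000 per well, treated 5 hr with compounds.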

[3] = qHTS assay to identify small molecule agonists of the endoplasmic reticulum stress response signaling pathway - cell viability counter screen (AID 1159517; calls by dose curve; note: nearly all actives have a fitted effect of over 50% in size; note: potency is the fitted concentration of half-maximal effect)
In short: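 Cells, HeLa ESRE-bla; density, 1,500/well; dosing, 5 hr at 37 C, 5% CO2; readout, CellTiter-Glo luminescence after 30 min RT.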

[4] = qHTS assay to identify small molecule antagonists of the retinoid-related orphan receptor gamma (ROR-gamma) signaling pathway - cell viability counter screen (AID 1159520); note: nearly all actives have a fitted effect of over 50% in size; note: potency is the fitted concentration of half-maximal effect
In short: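 Cytotoxicity was read from cellular ATP (CellTiter-Glo luminescence) after 16 hr at 37 C with 1 uM doxycycline induction. The inducer was added 2 hr after compound transfer to Tet-on ROR gamma CHO cells.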

[5] = target: Nuclear receptor ROR-gamma (Homo sapiens) (UniProt P51449); experiment: qHTS assay to identify small molecule antagonists of the retinoid-related orphan receptor gamma (ROR-gamma) signaling pathway (AID 1159521; note: nearly all actives have a fitted effect of over 50% in size; note: potency is the fitted concentration of half-maximal effect)
In short: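 Screening format: cell-based luciferase reporter in CHO cells with doxycycline-inducible RORγ. Compound pre-exposure lasts 2 h, doxycycline is 1 uM final, induction runs 16 h at 37 C, and ONE-Glo luminescence is read.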

[6] = qHTS assay to identify small molecule agonists of the AP-1 signaling pathway - cell viability counter screen (AID 1159525; calls by dose curve; note: nearly all actives have a fitted effect of over 55% in size; note: potency is the fitted concentration of half-maximal effect)
In short: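 Luminescent ATP readout (Cell Titer Glo, 30 min RT), normalised to DMSO and tetra n-octyl ammonium bromide controls. Cells were ME-180 AP-1-bla in 0.5% dialyzed FBS Opti-MEM, with a 5 h, 37 °C compound exposure.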

[7] = target: Retinoic acid receptor RXR-alpha (Homo sapiens) (UniProt P19793); experiment: qHTS assay to identify small molecule agonists of the RXR signaling pathway (AID 1159527; calls by dose curve; note: nearly all actives have a fitted effect of over 35% in size)
Retinoic acid receptor RXR-alpha (Homo sapiens), sequence (P19793 whole entry, looked up): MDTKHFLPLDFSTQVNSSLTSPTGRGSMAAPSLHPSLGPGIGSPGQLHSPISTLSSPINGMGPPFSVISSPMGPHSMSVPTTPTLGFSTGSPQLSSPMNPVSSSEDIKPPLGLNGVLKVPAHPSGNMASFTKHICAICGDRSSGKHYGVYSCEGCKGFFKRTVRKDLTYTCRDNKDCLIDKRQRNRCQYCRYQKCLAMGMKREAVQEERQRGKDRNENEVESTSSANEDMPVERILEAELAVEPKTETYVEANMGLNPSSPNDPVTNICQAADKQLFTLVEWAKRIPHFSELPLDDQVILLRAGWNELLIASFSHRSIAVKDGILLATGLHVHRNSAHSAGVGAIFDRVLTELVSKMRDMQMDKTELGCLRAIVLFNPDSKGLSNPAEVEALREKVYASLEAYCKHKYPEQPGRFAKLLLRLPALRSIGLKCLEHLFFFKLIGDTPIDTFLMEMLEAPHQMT
In short: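 Fluorescence ratio readout (460 vs 530 nm) from GeneBLAzer RXR-alpha HEK 293T cells after 16 hr compound treatment; cells seeded 5 hr beforehand in low-serum, charcoal-stripped medium.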

[8] = qHTS assay to identify small molecule agonists of the RXR signaling pathway - cell viability counter screen (AID 1159529); note: nearly all actives have a fitted effect of over 50% in size; note: potency is the fitted concentration of half-maximal effect
In short: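 Viability read-out for the RXR-alpha agonist qHTS: luminescent CellTiter-Glo signal after 30 min at RT. HEK 293T bla reporter cells, 2% charcoal-stripped FBS, 16 hr compound incubation; tetraoctyl ammonium bromide as cytotoxic control.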

[9] = qHTS assay to identify small molecule antagonists of the estrogen related receptor (ERR) signaling pathway from Tox21 library - cell viability counter screen (AID 1224834); note: nearly all actives have a fitted effect of over 30% in size; note: potency is the fitted concentration of half-maximal effect
In short: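 Fluorescence from CellTiter-Fluor gives the viability read-out, taken 30 min after reagent addition. Before that, ERR cells seeded 6 h earlier were incubated with compounds for 17.5 h at 37 C.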

[10] = qHTS assay to identify small molecule antagonists of the retinoid acid receptor (RAR) signaling pathway - cell viability counter screen (AID 1159551); note: nearly all actives have a fitted effect of over 35% in size; note: potency is the fitted concentration of half-maximal effect
In short: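 Luminescent ATP quantitation (CellTiter-Glo) gave cell viability in C3RL4 cells exposed to test chemicals for 6 h at 37 C alongside 1 uM final retinol.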

[11] = qHTS assay to identify small molecule antagonists of the retinoic acid receptor (RAR) signaling pathway (AID 1159552; note: nearly all actives have a fitted effect of over 50% in size; note: potency is the fitted concentration of half-maximal effect)
In short: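 Using a RARE-driven luciferase construct in C3RL4 cells, retinol at 1 uM final provided the agonist stimulus while compounds were co-applied. After 6 hours at 37 C, luminescence was recorded to flag inhibitors of retinol signaling.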

[12] = qHTS assay to identify small molecule agonists of the retinoic acid receptor (RAR) signaling pathway (AID 1159553); note: potency is the fitted concentration of half-maximal effect
In short: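 Luminescence from a RARE-driven luciferase reporter in C3RL4 cells served as the read-out, measured after 30 min with detection reagent at room temperature. Compounds in DMSO were applied for 6 hr at 37 C following overnight seeding.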

[13] = qHTS assay to identify small molecule agonists of the AP-1 signaling pathway (AID 1159526; calls by dose curve)

Row | Compound | Potency [1] | Potency [2] | Potency [3] | Potency [4] | Potency [5] | Potency [6] | Potency [7] | Potency [8] | Potency [9] | Potency [10] | Potency [11] | Potency [12] | Potency [13]
1 | N=C1N=C(N)c2ccccc21 | inactive | inactive | 21.9 µM (active) | 43.3 µM (active) | 48.6 µM (active) | inactive | inactive | inactive | 43.3 µM (active) |  |  |  | 
2 | CCOC(=O)O[C@]1(C(=O)OCCl)CC[C@H]2[C@@H]3CCC4=CC(=O)C=C[C@]4(C)[C@H]3[C@@H](O)C[C@@]21C | inactive | inactive | inactive | inactive | inactive | inactive | inactive |  | inactive | inactive | inactive | inactive | 
3 | Cc1cccc2c1cc1ccc3cccc4ccc2c1c34 | inactive | inactive | inactive | inactive | inactive | inactive |  | inactive |  | inactive | inactive |  | 
4 | COc1ccc(C(=O)/C(Br)=C\C(=O)O)cc1 |  | inactive | inactive | 48.6 µM (active) | inactive | inactive |  | inactive |  | inactive | inactive | 27.3 µM (active) | 
5 | CCCCCCCCCCCCc1ccc(O)cc1 | 17.4 µM (active) | 24.5 µM (active) | 21.9 µM (active) | 30.6 µM (active) | 24.3 µM (active) | 17.4 µM (active) |  | 13.8 µM (active) | 54.5 µM (active) | 61.1 µM (active) | 48.6 µM (active) |  | 
6 | CCCCCCC[N+](CC)(CC)CCCCc1ccc(Cl)cc1 |  | inactive | inactive | inactive | inactive | inactive |  |  | 23.7 µM (active) | inactive |  | inactive | inactive
7 | CCCCCCCCCCCCCCCS(=O)(=O)Oc1ccccc1 |  | inactive | inactive | inactive | inactive | inactive | inactive |  | inactive | inactive | inactive | inactive | 
8 | Cc1[nH]nc2c1N=C(c1ccccc1Cl)c1cc([N+](=O)[O-])ccc1N2 | 21.9 µM (active) | inactive | 43.6 µM (active) | 54.5 µM (active) | 21.7 µM (active) | 30.9 µM (active) |  | 34.7 µM (active) | 24.3 µM (active) | 43.3 µM (active) | 30.6 µM (active) |  | 
9 | CCCCC(CC)CN=C(N)NC(N)=NCCCCCCN=C(N)NC(N)=NCC(CC)CCCC (configuration not stated) | 7.56 µM (active) | 19 µM (active) | 16.9 µM (active) | 26.6 µM (active) | 26.6 µM (active) | 10.7 µM (active) |  | 8.49 µM (active) | 11.9 µM (active) | 29.8 µM (active) | 11.9 µM (active) |  | 
10 | CCc1cc(Cc2cc(CC)cc(C(C)(C)C)c2O)c(O)c(C(C)(C)C)c1 | 4.36 µM (active) | 15.5 µM (active) | 21.9 µM (active) | 27.3 µM (active) | 19.3 µM (active) | 11 µM (active) |  | 13.8 µM (active) |  | 68.6 µM (active) | 27.3 µM (active) |  | 
11 | COc1cc(-c2ccc(N=C=O)c(OC)c2)ccc1N=C=O | inactive | inactive | inactive | inactive | inactive | inactive | inactive | inactive | inactive | inactive | inactive | inactive | 
12 | CCCC(c1cc(C(C)(C)C)c(O)cc1C)c1cc(C(C)(C)C)c(O)cc1C | 14 µM (active) | 11.1 µM (active) | 22.1 µM (active) | 15.5 µM (active) | 13.9 µM (active) | 7 µM (active) |  | 11.1 µM (active) | 19.6 µM (active) | 27.6 µM (active) | 27.6 µM (active) |  | 
13 | Clc1ccc(C(Cn2ccnc2)OCc2ccc(Sc3ccccc3)cc2)c(Cl)c1 (configuration not stated) |  | inactive | inactive | inactive | inactive | inactive | inactive |  | inactive | inactive | inactive | inactive | 
14 | N=C1C=CC(=C(c2ccc(N)cc2)c2ccc(N)cc2)C=C1 |  | inactive | inactive | 13.7 µM (active) | 15.4 µM (active) | inactive |  | inactive | 21.7 µM (active) | 19.3 µM (active) | 13.7 µM (active) | inactive | 
15 | CCCCN1C(=O)[C@@H]([C@H](O)C2CCCCC2)NC(=O)C12CCN(Cc1ccc(Oc3ccc(C(=O)O)cc3)cc1)CC2 |  | inactive | inactive | inactive | inactive | inactive |  | inactive |  | inactive |  |  | 
16 | Cc1cc(O)c(Cl)c(C)c1Cl |  | 54.9 µM (active) | 54.9 µM (active) | inactive | inactive | inactive | inactive |  | inactive | inactive | inactive |  | 
17 | Cc1cc(O)c(C(C)(C)C)cc1C(C)(C)C | 21.9 µM (active) | 49 µM (active) | 24.5 µM (active) | 54.5 µM (active) | 54.5 µM (active) | 21.9 µM (active) |  | 21.9 µM (active) |  | 43.3 µM (active) | 54.5 µM (active) |  | 
18 | NNc1nc(-c2ccc([N+](=O)[O-])cc2)cs1 |  | inactive | inactive | 30.6 µM (active) | 10.9 µM (active) | inactive |  | inactive |  | 43.3 µM (active) | inactive | 54.5 µM (active) | 
